“And” between values parts separate entries of the source, which are not always exact repeats. Equal values may be shown once. Results filed as inconclusive are left out. Where a call stands in place of a potency, no number is given. Unmarked numbers belong to inactive results. The source made the active and inactive calls. Calls follow the shape of the dose curve; as a rule, active = well fitted cell-killing curve with a large enough effect; inconclusive = small, poorly fitted or top-dose-only effect; inactive = flat fitted curve, though single readings scatter.
Assay: Cellular viability qHTS for adrenocortical cancer (ACC) cell line SW-13 (AID 1963989); also: nearly all actives have a fitted effect of over 65% in size;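 as to activity (max response): cells grown in serum-free medium with ITS supplement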
Conditions: SW-13 ACC cells viability, CellTiter-Glo, 48 h; activity (max response): hits give low values
Method in brief: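 Here, serum-free SW-13 cultures were dosed up to 46 uM. Following 48 h, ATP-dependent luminescence (CellTiter-Glo) reported viable cells, and logistic modeling produced IC50 values.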
Potency is read from the fitted curve at half-maximal effect.

Row | Compound | activity (max response) | Potency
1 | C[C@H]1C[C@@H]2[C@H]([C@@H](O)C[C@@]3(C)[C@H]2CC[C@]3(O)C(=O)CO)[C@@]2(C)C=CC(=O)C=C12 | 8.4% and 9.49% | –
2 | CCCCNc1ccc(C(=O)OCCN(CC)CC)cc1 | -7.77% | –
3 | C#CC1(O)CC[C@H]2[C@@H]3CCC4=CCCC[C@@H]4[C@H]3CC[C@@]21C (some centres not stated) | 6.47% | –
4 | Cc1onc(-c2ccc(F)cc2)c1COc1ccc(C(=O)N2CCS(=O)(=O)CC2)cn1 | -15% | –
5 | CCCCC[C@H](O)/C=C/[C@H]1[C@H](O)CC(=O)[C@@H]1CCCCCCC(=O)O | 1.24% | –
6 | COc1cc(=C2C=c3ccccc3=N2)[nH]/c1=C/c1[nH]c(C)cc1C | – | 28.2 µM (active)
7 | CN(CC1(C)CCCO1)S(=O)(=O)c1ccc(Cl)c(S(N)(=O)=O)c1 (configuration not stated) | 13.7% | –
8 | Cc1ccc(-c2ccc(C)cn2)nc1 | -26.3% | –
9 | Cc1c(N)c(=O)n(-c2ccccc2)n1C | -4.39% | –
10 | Cc1c(I)c(=O)n(-c2ccccc2)n1C | 0.251% | –
11 | CCCCCCn1c(=O)c2c(ncn2C)n(C)c1=O | 14% | –
12 | CCN(CC)CCOC(=O)C(c1ccccc1)c1ccccc1 | 0.334% | –
13 | CN1CCN(C2=Nc3ccccc3Sc3ccc(Cl)cc32)CC1 | -24.6% | –
14 | CCNC(=O)[C@H]1O[C@@H](n2cnc3c(N)nc(NCCc4ccc(CCC(=O)O)cc4)nc32)[C@H](O)[C@@H]1O | -2.22% | –
15 | c1ccc(-c2nc[nH]c2-c2ccccc2)cc1 | -22.8% | –
16 | COc1ccc([C@@H](O)[C@@H](C)Oc2ccc([C@H]3O[C@H](c4ccc(O[C@H](C)[C@H](O)c5ccc(OC)c(OC)c5)c(OC)c4)[C@H](C)[C@H]3C)cc2OC)cc1OC | – | 0.316 µM (active)
17 | c1ccc(CCNc2nc(-c3ccccc3)cs2)cc1 | -5.01% | –

Assay: Cellular viability qHTS for adrenocortical cancer (ACC) cell line NCI-H295R (AID 1963990); also: nearly all actives have a fitted effect of over 60% in size
Conditions: CellTiter-Glo ATP luminescence, 48 h; series mostly up to 46.1 µM
Method in brief: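 Viability of NCI-H295R after 48 h of treatment (final up to 46 uM) measured through cellular ATP luminescence.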

Row | Compound | Potency
18 | C[C@H]1C[C@@H]2[C@H]([C@@H](O)C[C@@]3(C)[C@H]2CC[C@]3(O)C(=O)CO)[C@@]2(C)C=CC(=O)C=C12 | inactive
19 | CN(C(=O)CN(CCO)CC(=O)N(C)C(C)(C)Cc1ccccc1)C(C)(C)Cc1ccccc1 | 23.1 µM (active)
20 | Nc1ccc(N=Nc2ccccc2)c(N)n1 | inactive
21 | CCCCNc1ccc(C(=O)OCCN(CC)CC)cc1 | inactive
22 | C#CC1(O)CC[C@H]2[C@@H]3CCC4=CCCC[C@@H]4[C@H]3CC[C@@]21C (some centres not stated) | inactive
23 | CC/C(=C(/c1ccc(/C=C/C(=O)O)cc1)c1ccc2[nH]ncc2c1)c1ccc(F)cc1Cl | 15.8 µM (active)
24 | Cc1onc(-c2ccc(F)cc2)c1COc1ccc(C(=O)N2CCS(=O)(=O)CC2)cn1 | inactive
25 | CCCOc1ccc(CCc2nc3cc(-c4c(C)noc4C)ccc3n2CCN2CCOCC2)cc1 | 22.4 µM (active)
26 | CCCCCC1Nc2cc(C(F)(F)F)c(S(N)(=O)=O)cc2S(=O)(=O)N1 (configuration not stated) | inactive
27 | CCCCC[C@H](O)/C=C/[C@H]1[C@H](O)CC(=O)[C@@H]1CCCCCCC(=O)O | inactive
28 | COc1cc(=C2C=c3ccccc3=N2)[nH]/c1=C/c1[nH]c(C)cc1C | 7.94 µM (active)
29 | Oc1c(I)cc(I)c2cccnc12 | 3.66 µM (active)
30 | Cc1cc(=O)[nH]c(=S)[nH]1 | inactive
31 | CN(CC1(C)CCCO1)S(=O)(=O)c1ccc(Cl)c(S(N)(=O)=O)c1 (configuration not stated) | inactive
32 | Cc1ccc(-c2ccc(C)cn2)nc1 | inactive
33 | [O-][n+]1ccccc1SSc1cccc[n+]1[O-] | 0.0893 µM (active)
34 | Cc1c(N)c(=O)n(-c2ccccc2)n1C | inactive
35 | Cc1c(I)c(=O)n(-c2ccccc2)n1C | inactive
36 | CCCCCCn1c(=O)c2c(ncn2C)n(C)c1=O | inactive
37 | CCOCOC[C@H](C[C@H](C)C(=O)NO)NC(=O)c1ccc(Oc2ccccc2)cc1 | inactive

Row | Compound | Potency
38 | CCn1nc(C(=O)O)c(=O)c2cc3c(cc21)OCO3 | inactive
39 | CC1=C2[N-][C@H]([C@H](CC(N)=O)[C@@]2(C)CCC(=O)NC[C@@H](C)OP(=O)([O-])O[C@H]2[C@@H](O)[C@@H](n3cnc4cc(C)c(C)cc43)O[C@@H]2CO)[C@]2(C)N=C(C(C)=C3N=C(C=C4N=C1[C@@H](CCC(N)=O)C4(C)C)[C@@H](CCC(N)=O)[C@]3(C)CC(N)=O)[C@@H](CCC(N)=O)[C@]2(C)CC(N)=O.O.[Co+2] | inactive
40 | C#Cc1cccc(Nc2ncnc3cc4c(cc23)OCCOCCOCCO4)c1 | 11.2 µM (active)
41 | CO[C@]12C[C@@H](COC(=O)c3cncc(Br)c3)CN(C)[C@@H]1Cc1cn(C)c3cccc2c13 | inactive
42 | CCN(CC)CCOC(=O)C(c1ccccc1)c1ccccc1 | inactive
43 | COc1ccc2c(c1)c(CC(=O)OC/C=C(\C)CC/C=C(\C)CCC=C(C)C)c(C)n2C(=O)c1ccc(Cl)cc1 | inactive
44 | CC[N+](C)(CC)CCOC(=O)C(O)(c1ccccc1)C1CCCCC1 (configuration not stated) | inactive
45 | CCC(C)CNCC(=O)N1CCc2sccc2C1c1cccc(C)n1 (configuration not stated) | inactive
46 | C[C@]1(C(=O)N(CCCC(=O)O)Cc2cccc(Cl)c2)CCN1C(=O)c1csc2ccccc12 | inactive
47 | N#C/C(=C1\SCC(c2ccccc2Cl)S1)n1ccnc1 (configuration not stated) | inactive
48 | Cc1cc(Nc2cc(N)ncn2)c(=O)n2c1C(=O)NC21CCCCC1 | inactive
49 | CN1CCN(C2=Nc3ccccc3Sc3ccc(Cl)cc32)CC1 | inactive
50 | CCNC(=O)[C@H]1O[C@@H](n2cnc3c(N)nc(NCCc4ccc(CCC(=O)O)cc4)nc32)[C@H](O)[C@@H]1O | inactive
51 | O=C(NOCC(O)CO)c1cc(Br)c(F)c(F)c1Nc1ccc(I)cc1F (configuration not stated) | 15.8 µM (active)
52 | CC1(C)[C@@H](O)CC[C@]2(C)[C@H]3C(=O)C=C4[C@@H]5C[C@@](C)(C(=O)O)CC[C@]5(C)CC[C@@]4(C)[C@]3(C)CC[C@@H]12 | inactive
53 | CC(C)NC(=O)N1CC[C@H](N=C2Nc3cc(F)ccc3N(CC(F)F)c3ccc(Cl)cc32)C1 | inactive
54 | c1ccc(-c2nc[nH]c2-c2ccccc2)cc1 | inactive
55 | CC(Oc1c(Cl)cccc1Cl)C1=NCCN1 (configuration not stated) | inactive
56 | COc1ccc([C@@H](O)[C@@H](C)Oc2ccc([C@H]3O[C@H](c4ccc(O[C@H](C)[C@H](O)c5ccc(OC)c(OC)c5)c(OC)c4)[C@H](C)[C@H]3C)cc2OC)cc1OC | 1.78 µM (active)
57 | c1ccc(CCNc2nc(-c3ccccc3)cs2)cc1 | inactive
